Source: PubChem BioAssay (EPA / NIEHS)
Several values for one entry are separate records, joined by “and”; a condition that tells them apart may be missing. Identical values can stand only once. A structure can be active in one record and inactive in another. Activity calls are given as the source filed them. Rule for the calls: active = hit-call score of the fitted dose curve at least 0.9, where 1 is the maximum; inactive = score below 0.9.

read-out: Thrombomodulin, THBD (gene 7056); test: BSK_3C_Thrombomodulin: BioMAP Diversity Plus: 3C Assay for Thrombomodulin Biomarker Activity (AID 2283029); conditions: primary human endothelial cells (HUVEC); actives raise or lower the signal
Outline: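 Read-out is ELISA of thrombomodulin on human umbilical vein endothelium 24 h after chemical dosing. Gain or loss of signal is scored relative to DMSO. Overt cytotoxicity is checked in parallel cultures by sulforhodamine B staining.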

Compound | outcome | AC50
O=P(O)(O)CCC(F)(F)C(F)(F)C(F)(F)C(F)(F)C(F)(F)C(F)(F)C(F)(F)C(F)(F)F | inactive | –
CCC(C)c1ccccc1O (configuration not stated) | inactive | –
O=C(O)C(F)(F)OC(F)(F)C(F)(F)OC(F)(F)C(F)(F)OC(F)(F)C(F)(F)C(F)(F)C(F)(F)F | inactive | 52 µM (active)
CCCCCCCCCCCCCCC | inactive | –
O=C1NS(=O)(=O)c2ccccc21 | inactive | –
C[C@]12CC[C@@H]3c4ccc(O)cc4CC[C@H]3[C@@H]1C[C@@H](O)[C@@H]2O | inactive | –
CCOC(=O)CN[C@@H](C(=O)N1CC[C@H]1C(=O)NCc1ccc(/C(N)=N/O)cc1)C1CCCCC1 | inactive | –
CCCCC(CC)C(=O)OCCOCCOCCOCCOC(=O)C(CC)CCCC (configuration not stated) | inactive | –
Clc1ccc(Nc2nnc(Cc3ccncc3)c3ccccc23)cc1 | inactive | –
Cc1cccc2c1ccc1ccccc12 | inactive | –
CC(C)(C)c1ccc(O)c(O)c1 | inactive | –
CN(C)c1ccc(C(=C2C=CC(=[N+](C)C)C=C2)c2ccccc2)cc1 | inactive | –
O=P(O)(O)CCC(F)(F)C(F)(F)C(F)(F)C(F)(F)C(F)(F)C(F)(F)F | inactive | 22.7 µM (active)
O=S(=O)(O)C(F)(F)C(F)(F)C(F)(F)C(F)(F)C(F)(F)C(F)(F)C(F)(F)C(F)(F)C(F)(F)C(F)(F)F | inactive | –
O=C(NO)c1ccccc1 | inactive | –
CC[N+](CC)(CC)Cc1ccccc1 | inactive | –
O=C(c1ccccc1)c1ccccc1 | inactive | –
OCC(F)(F)C(F)(F)C(F)(F)C(F)(F)C(F)(F)C(F)(F)C(F)(F)C(F)(F)C(F)(F)C(F)(F)C(F)(F)F | inactive | 0.423 µM (active)
O=C1OC2(c3ccccc31)c1cc(I)c(O)c(I)c1Oc1c2cc(I)c(O)c1I | – | 7.01 µM (active)

Compound | outcome | AC50
Cc1[nH]nc2c1N=C(c1ccccc1Cl)c1cc([N+](=O)[O-])ccc1N2 | inactive | –
O=C(NCc1ncc(C(F)(F)F)cc1Cl)c1c(Cl)cccc1Cl | inactive | –
N=C(N)c1ccc(OCCCCCOc2ccc(C(=N)N)cc2)cc1 | inactive | –
C=CC(C)(CCC=C(C)C)OC(C)=O (configuration not stated) | inactive | –
CCCCCCCCCCCCCCCCCC[N+](C)(C)Cc1ccccc1 | inactive | –
O=C(O)CCC(F)(F)C(F)(F)C(F)(F)C(F)(F)C(F)(F)C(F)(F)F | inactive | –
Oc1ccc(Cc2ccccc2O)cc1 | inactive | –
CCCCC=O | inactive | –
CN(CCO)S(=O)(=O)C(F)(F)C(F)(F)C(F)(F)C(F)(F)C(F)(F)C(F)(F)C(F)(F)C(F)(F)F | inactive | –
COCN(COC)c1nc(N(COC)COC)nc(N(COC)COC)n1 | inactive | –
O=C1c2ccc(O)c(O)c2C(=O)c2c(O)ccc(O)c21 | inactive | –
OCCN1CN(CCO)CN(CCO)C1 | inactive | –
CCCCc1oc2ccccc2c1C(=O)c1cc(I)c(OCCN(CC)CC)c(I)c1 | inactive | –
O=C(O)CCC(F)(F)C(F)(F)C(F)(F)C(F)(F)C(F)(F)F | inactive | –
CN(Cc1cnc2nc(N)nc(N)c2n1)c1ccc(C(=O)N[C@@H](CCC(=O)O)C(=O)O)cc1 | inactive | –
O=C(CC(=O)C(F)(F)C(F)(F)C(F)(F)F)c1cccs1 | inactive | –
CS(=O)(=O)c1ccc([C@@H](CC2CCCC2)C(=O)Nc2cnccn2)cc1Cl | inactive | –
CC1=NN(c2ccccc2)C(=O)C1 | inactive | –

read-out: Urokinase-type plasminogen activator receptor (uPAR), PLAUR (gene 5329); test: BSK_4H_uPAR: BioMAP Diversity Plus: 4H Assay for Urokinase-type plasminogen activator receptor (uPAR) Biomarker Activity (AID 2283030); conditions: primary human endothelial cells (HUVEC); actives raise or lower the signal
Outline: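 uPAR level read by ELISA on HUVEC cultures (BioMAP 4H) 24 h post-dosing, analyzed for gain or loss relative to DMSO. Parallel SRB staining assessed overt cytotoxicity.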

Compound | outcome | AC50
O=P(O)(O)CCC(F)(F)C(F)(F)C(F)(F)C(F)(F)C(F)(F)C(F)(F)C(F)(F)C(F)(F)F | inactive | –
CCC(C)c1ccccc1O (configuration not stated) | inactive | –
O=C(O)C(F)(F)OC(F)(F)C(F)(F)OC(F)(F)C(F)(F)OC(F)(F)C(F)(F)C(F)(F)C(F)(F)F | – | 43.5 µM (active) and 43.6 µM (active)
CCCCCCCCCCCCCCC | inactive | –
O=C1NS(=O)(=O)c2ccccc21 | inactive | –
C[C@]12CC[C@@H]3c4ccc(O)cc4CC[C@H]3[C@@H]1C[C@@H](O)[C@@H]2O | inactive | –
CCOC(=O)CN[C@@H](C(=O)N1CC[C@H]1C(=O)NCc1ccc(/C(N)=N/O)cc1)C1CCCCC1 | inactive | –
CCCCC(CC)C(=O)OCCOCCOCCOCCOC(=O)C(CC)CCCC (configuration not stated) | inactive | –
Clc1ccc(Nc2nnc(Cc3ccncc3)c3ccccc23)cc1 | inactive | –
Cc1cccc2c1ccc1ccccc12 | inactive | –
CC(C)(C)c1ccc(O)c(O)c1 | inactive | –
CN(C)c1ccc(C(=C2C=CC(=[N+](C)C)C=C2)c2ccccc2)cc1 | – | 0.00549 µM (active)
O=P(O)(O)CCC(F)(F)C(F)(F)C(F)(F)C(F)(F)C(F)(F)C(F)(F)F | inactive | –
O=S(=O)(O)C(F)(F)C(F)(F)C(F)(F)C(F)(F)C(F)(F)C(F)(F)C(F)(F)C(F)(F)C(F)(F)C(F)(F)F | inactive | –
O=C(NO)c1ccccc1 | inactive | –
CC[N+](CC)(CC)Cc1ccccc1 | inactive | –
O=C(c1ccccc1)c1ccccc1 | inactive | –
OCC(F)(F)C(F)(F)C(F)(F)C(F)(F)C(F)(F)C(F)(F)C(F)(F)C(F)(F)C(F)(F)C(F)(F)C(F)(F)F | inactive | –
O=C1OC2(c3ccccc31)c1cc(I)c(O)c(I)c1Oc1c2cc(I)c(O)c1I | – | 8.51 µM (active)

Compound | outcome | AC50
Cc1[nH]nc2c1N=C(c1ccccc1Cl)c1cc([N+](=O)[O-])ccc1N2 | – | 0.666 µM (active)
O=C(NCc1ncc(C(F)(F)F)cc1Cl)c1c(Cl)cccc1Cl | inactive | –
N=C(N)c1ccc(OCCCCCOc2ccc(C(=N)N)cc2)cc1 | – | 3.47 µM (active)
C=CC(C)(CCC=C(C)C)OC(C)=O (configuration not stated) | – | 28.9 µM (active)
CCCCCCCCCCCCCCCCCC[N+](C)(C)Cc1ccccc1 | – | 0.59 µM (active)
O=C(O)CCC(F)(F)C(F)(F)C(F)(F)C(F)(F)C(F)(F)C(F)(F)F | inactive | –
Oc1ccc(Cc2ccccc2O)cc1 | inactive | –
CCCCC=O | inactive | –
CN(CCO)S(=O)(=O)C(F)(F)C(F)(F)C(F)(F)C(F)(F)C(F)(F)C(F)(F)C(F)(F)C(F)(F)F | inactive | –
COCN(COC)c1nc(N(COC)COC)nc(N(COC)COC)n1 | inactive | –
O=C1c2ccc(O)c(O)c2C(=O)c2c(O)ccc(O)c21 | inactive | –
OCCN1CN(CCO)CN(CCO)C1 | – | 29 µM (active)
CCCCc1oc2ccccc2c1C(=O)c1cc(I)c(OCCN(CC)CC)c(I)c1 | – | 15.1 µM (active)
O=C(O)CCC(F)(F)C(F)(F)C(F)(F)C(F)(F)C(F)(F)F | inactive | –
CN(Cc1cnc2nc(N)nc(N)c2n1)c1ccc(C(=O)N[C@@H](CCC(=O)O)C(=O)O)cc1 | inactive | –
O=C(CC(=O)C(F)(F)C(F)(F)C(F)(F)F)c1cccs1 | – | 49.1 µM (active) and 54.8 µM (active)
CS(=O)(=O)c1ccc([C@@H](CC2CCCC2)C(=O)Nc2cnccn2)cc1Cl | – | 22.7 µM (active)
CC1=NN(c2ccccc2)C(=O)C1 | inactive | –
